Results on 33 molecules are retold here after ChEMBL document CHEMBL3433997, “St. Jude Leishmania screening dataset” (2016).

Common to all, as to format: functional
The target in test [1] is Solute carrier family 2, facilitated glucose transporter member 1 (Homo sapiens) (UniProt P11166). Description: ST_JUDE_LEISH: Cytotoxicity at 2uM final concentration against transgenic Leishmania Mexicana promastigotes LmGLUT1 that are glucose transport deficient and complemented with the human glucose transporter GLUT1. Activity is measured by DNA content using SYBR green in vitro.
Sequence of Solute carrier family 2, facilitated glucose transporter member 1 (Homo sapiens) (P11166 whole entry): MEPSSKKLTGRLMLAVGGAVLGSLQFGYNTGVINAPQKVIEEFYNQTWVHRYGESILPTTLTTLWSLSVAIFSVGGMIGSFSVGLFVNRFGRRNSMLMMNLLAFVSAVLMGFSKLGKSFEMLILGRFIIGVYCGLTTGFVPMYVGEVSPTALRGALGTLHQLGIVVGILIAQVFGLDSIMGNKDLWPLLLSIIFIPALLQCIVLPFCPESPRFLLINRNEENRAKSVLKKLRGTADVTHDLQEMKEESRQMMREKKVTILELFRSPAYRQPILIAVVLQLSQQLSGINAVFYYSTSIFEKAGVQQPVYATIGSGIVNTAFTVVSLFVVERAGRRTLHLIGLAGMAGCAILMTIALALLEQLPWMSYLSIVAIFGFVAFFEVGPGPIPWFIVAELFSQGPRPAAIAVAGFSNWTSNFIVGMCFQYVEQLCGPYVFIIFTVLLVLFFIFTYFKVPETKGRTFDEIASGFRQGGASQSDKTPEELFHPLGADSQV

Test [2] deals with Hexose transporter 1 (Plasmodium falciparum) (UniProt O97467). Description: ST_JUDE_LEISH: Cytotoxicity at 2uM final concentration against transgenic Leishmania Mexicana promastigotes LmPfHT that are glucose transport deficient and complemented with the Plasmodium falciparum hexose transporter. Activity is measured by DNA content using SYBR green in vitro.
Test [3] concerns the target Glucose transporter (Leishmania mexicana) (UniProt O61059). The experiment in a line: ST_JUDE_LEISH: Cytotoxicity at 2uM final concentration against transgenic Leishmania Mexicana promastigotes LmGT2 that are glucose transport deficient and complemented with the L. Mexicana glucose transporter 2. Activity is measured by DNA content using SYBR green in vitro.

For orientation: inhibition means the relative decrease from the control value, in per cent.

For the molecule `CCOC(=O)c1cnc2c(OC)cc(OC)c(Cl)c2c1Nc1cccc(C)c1`, the inhibition in test [1] turned out to be 9.4%; in test [2], 8.66%; in test [3], 4.43%.

On to `CC(C)(C)c1ccc(-c2nc3c(ccc4nc(N)nc(N)c43)[nH]2)cc1`, for which the inhibition in test [1] was -1%; in test [2], -1.54%; in test [3], -2.76%.

For `COc1cc2nc(N3CCC(CNC(=O)c4ccc(C(C)=O)cc4)CC3)nc(N)c2cc1OC`, the inhibition in test [1] stood at 2.39%; in test [2] it was 2.18%; in test [3] it was 3.9%.

Take `O=C(Nc1ccc2c(c1)CCC2)c1ccc(CN2CCCN(Cc3cccc(O)c3)CC2)cc1`: the inhibition in test [1] was found to be 11.2%; in test [2], 12.1%; in test [3], 9.95%.

For the molecule `COc1ccc(O)c(C(=O)c2cc(C(=O)NC3CCCCC3)c(=O)n(C3CCCCC3)c2)c1`, the inhibition in test [1] was found to be 5.33%; in test [2], 4.33%; in test [3], 3.2%.

Consider `COc1ccc2nccc([C@@H](O)CN3CCC(NCc4ccc5nnsc5c4)CC3)c2c1`, for which the inhibition in test [1] was -1.03%; in test [2] it was 0.44%; in test [3], -0.67%.

For `COc1ccc2nc3cc(Cl)ccc3c(NCCc3ccccc3)c2c1`, the inhibition was 1.15% in test [1], 1.24% in test [2] and -0.37% in test [3].

Take `COCCN(C(=O)Cc1cccs1)C(C(=O)NCc1ccc(OC)cc1)c1ccc(C(C)C)cc1` (centres undefined): the results for the inhibition in test [1], in test [2] and in test [3] were 2.96%, -3.02% and -0.76%, respectively.

Take `COc1ccc2nc3cc(Cl)ccc3c(NCCCO)c2c1`: the inhibition in test [1] stood at 0.97%; in test [2], 0.85%; in test [3] it was 2.01%.

Turning to `CN1CCN(CCCN(Cc2ccc(-c3ccc(CNCc4ccc5c(c4)OCO5)cc3)cc2)C(=O)Nc2ccccc2)CC1`, the inhibition was determined as 11.6% in test [1], 13.7% in test [2] and 11% in test [3].

`O=C(NC1CCC(CCN2Cc3cccc(F)c3C2)CC1)c1cccc(-c2cccnc2)c1` (centres undefined): the inhibition was 0.7% in test [1], 1.22% in test [2] and -1.89% in test [3].

For the molecule `CCCN(CCC)CCCNc1ccc(C(=O)Nc2ccc(C)c(F)c2)cc1[N+](=O)[O-]`, the results for the inhibition in test [1], in test [2] and in test [3] were 76.3%, 74.6% and 74%, respectively.

Take `O=S(=O)(c1ccc(OCc2ccc(Cl)cc2)cc1)c1cc2c(c(-c3ccc(F)cc3)c1)CCN(CC1CC1)CC2`: the inhibition was 2.2% in test [1], 0.41% in test [2] and -0.48% in test [3].

`CC1(C)N=C(N)N=C(N)N1c1ccc2ccccc2c1`: the values for the inhibition in test [1], in test [2] and in test [3] were 3.26%, 3.3% and 4.01%, respectively.

Consider `Cc1ccc(Cl)cc1NC(=O)c1c(-c2ccccc2Cl)noc1C`, for which the inhibition in test [1] was -0.47%; in test [2], -1.54%; in test [3] it was -0.61%.

On to `Cc1cc(NC(=O)Nc2ccc(C(C)(C)C)cc2)c2ccccc2n1`, for which the inhibition was 1.18% in test [1], 3.8% in test [2] and -3.31% in test [3].

As for `CCn1c(-c2nonc2N)nc2c(Cl)ncc(O[C@H](CCN)c3ccccc3F)c21`, the inhibition was found to be 58.6% in test [1], 48.5% in test [2] and 20.2% in test [3].

Take `COc1nc2c(N3CCN(CCNCc4ccc5c(n4)NC(=O)CS5)CC3)ccnc2cc1F`: the inhibition is 0.45% in test [1], -0.85% in test [2] and 0.49% in test [3].

Regarding `Cc1cc(=O)c(-c2ccc(Oc3cccc(Cl)c3)cc2)c(C)[nH]1`, the inhibition in test [1] amounted to 6.01%; in test [2] it was 5.62%; in test [3], 2.24%.

On to `FC(F)(F)c1ccc2c(NCCCNc3ccnc4cc(C(F)(F)F)ccc34)ccnc2c1`, for which the inhibition in test [1] was -2.25%; in test [2] it was 3.22%; in test [3], -4.41%.

As to `C[C@@H](CC1CCCCC1)NCc1cccc(NS(=O)(=O)c2ccc(O)c(-c3ccno3)c2)c1`, the figures for the inhibition in test [1], in test [2] and in test [3] were 10.7%, 8.37% and 14.5%, respectively.

As for `CCC1N=C(N)N=C(N)N1OCc1ccc(Cl)c(Cl)c1` (centres undefined), the inhibition in test [1] was -0.58%; in test [2], 0.09%; in test [3] it was -0.8%.

For the molecule `c1cc(C2=NC3CCCCC3N2)ccc1OCCCOc1ccc(C2=NC3CCCCC3N2)cc1` (centres undefined), the inhibition was determined as 7.04% in test [1], 6.74% in test [2] and 1.12% in test [3].

On to `Cc1cc(Nc2ccc(O)cc2)nc2cccc(O)c12`, for which the results for the inhibition in test [1], in test [2] and in test [3] were 2.06%, 0.79% and 3.84%, respectively.

With `C[C@H](Cc1ccc(OCCNC[C@H](O)c2cccc(Cl)c2)cc1)NC[C@H](O)c1ccc(Cl)c(Cl)c1`, the values for the inhibition in test [1], in test [2] and in test [3] were 2.67%, 1.89% and 3.19%, respectively.

Regarding `Nc1c2c(nc3ccc(NC(=O)Cc4ccccc4)cc13)CCCC2`, the inhibition was determined as 4.09% in test [1], 5.7% in test [2] and 6.71% in test [3].

On to `O=C(NCCCCCN1CCCN(C(=O)Nc2ccc(F)c(C(F)(F)F)c2)CC1)C1CC1c1ccc(Cl)c(Cl)c1` (centres undefined), for which the inhibition in test [1] was 2.53%; in test [2], 2.1%; in test [3], 0.2%.

Consider `COc1cccc(-c2[nH]c3ccccc3c2CN2CCC(c3c(C)cccc3C)CC2)c1`, for which the inhibition in test [1] was 2.03%; in test [2] it was 2.95%; in test [3] it was -1.74%.

`CC(C)(C)c1ccccc1SC1=C(O)CC2(CCNCC2)OC1=O`: the inhibition in test [1] came to 0.78%; in test [2], 0.64%; in test [3], 1.29%.

For `CCCN(CCC)CCCN(CCCN(CCC)CCC)c1cc(C)nc(Nc2ccc(Cl)cc2)n1`, the inhibition in test [1] is 3.33%; in test [2], 1.71%; in test [3], 2.52%.

On to `O=C(Nc1cccc(CN2CCCN(Cc3ccc4c(c3)OCO4)CC2)c1)c1cc2ccccc2s1`, for which the results for the inhibition in test [1], in test [2] and in test [3] were -0.41%, -0.3% and -3.63%, respectively.

As for `COc1ccc(N2CCN(CCCCNC(=O)c3ccc(NC(=O)c4cc(C(F)(F)F)cc(C(F)(F)F)c4)cc3)CC2)cc1OC`, the inhibition in test [1] was 1.59%; in test [2], 2.48%; in test [3], 2.71%.

`NC(=O)c1cccc(CN2Cc3ccccc3OC3(CCN(Cc4c[nH]c5cnccc45)CC3)C2)c1`: the inhibition in test [1] was determined as 0.63%; in test [2], 1.28%; in test [3], 0.09%.
